# This is a sample that favours compounds with a hit; in the whole collection about 5.3% have one here.
# IMPase cell inh: cell-permeable inhibitors of inositol monophosphatase (IMPase); inhibition (IP1 accumulation), % at 46.1 µM; CHO-M1 cells, IP1 accumulation, HTRF TR-FRET ratio; P97697; 120,000 tested, under 10 active; active = well fitted curve in the direction sought with a large enough effect in the signal ratio, not every such curve was filed as active; inconclusive = small, poorly fitted or top-dose-only effect, or a change in a side signal; inactive = no such curve, though single readings can be large or run the other way; the % refers to the signal ratio;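 also: cells stimulated with carbachol in lithium chloride buffer; plate controls were DMSO basal wells for no effect and reference inhibitor wells for full effect; higher means more IMPase inhibition seen as more IP1 and lower FRET ratio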
# Target sequence (P97697 whole entry, looked up): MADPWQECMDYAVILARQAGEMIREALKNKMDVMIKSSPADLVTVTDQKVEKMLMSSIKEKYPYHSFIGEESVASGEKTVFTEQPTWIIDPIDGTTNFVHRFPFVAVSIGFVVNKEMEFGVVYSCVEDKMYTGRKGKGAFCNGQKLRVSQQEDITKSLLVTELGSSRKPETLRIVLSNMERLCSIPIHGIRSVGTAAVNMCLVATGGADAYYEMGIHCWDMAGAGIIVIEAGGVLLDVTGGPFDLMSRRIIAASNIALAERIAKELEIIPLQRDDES
#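 CHO-M1 cells (CHO stably expressing M1 receptor), compound up to 46 uM final, stimulated with carbachol (50 uM as added) in buffer with 50mM LiCl, pH 7.4, 30 min at 37C. Cytosolic IP1 read by TR-FRET; AC50 from Hill fits.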
# PNC inhibitor: inhibitors of perinucleolar compartment assembly; PC3M PTB-GFP, PNC prevalence imaging, 16 h; hits give low values; activity change (PNC), negative = inhibition, % at 10 µM; actives 3.1% (n = 140,000);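 active = readout at or below -70, meaning at least 70% loss of cells showing the perinucleolar compartment, a nuclear body marking cancer cells; inconclusive = readout between -30 and a set limit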;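 also: plate controls were DMSO wells for no effect and camptothecin positive control wells for full effect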
#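 PC3M cells stably expressing PTB-GFP, 750–1000 cells/well, treated 16 h at 37 °C with compound (23 nl of library stock), in duplicate. After paraformaldehyde fixation and Hoechst stain, imaged at 20x; PNC prevalence scored by image analysis.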
# 12-hLO inh: 12-hLO (ALOX12) enzyme inhibition; P18054; purified 12-hLO, xylenol orange hydroperoxide absorbance; Potency, µM (top dose mostly 57.1 µM), for inactives: top-dose activity change, negative = inhibition, actives largely listed as inhibitors; actives 0.12% (n = 150,000); AID 1452; also: potency is read from the fitted curve at half-maximal effect; nearly all actives have a fitted effect of over 55% in size
#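 Hydroperoxide output read as Fe(III)-xylenol orange absorbance, 573-to-405 nm ratio, after 30 min reaction with 40 uM arachidonic acid. Enzyme: 150 nM purified human 12hLO, 15 min compound preincubation; 25 mM Hepes pH 7.0, room temperature.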
# ALOX15B inhib: 15-hLO-2 (ALOX15B) enzyme inhibition; purified 15hLO-2, xylenol orange hydroperoxide absorbance; Potency, µM (highest dose often 57.1 µM), for the others: at the top dose activity change, negative = inhibition, usual class: inhibitors; actives 0.56% (n = 110,000); also: potency is read from the fitted curve at half-maximal effect; nearly all actives have a fitted effect of over 60% in size
#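 Enzyme 50 nM, AA 45 uM, 25 mM Hepes pH 7.5 + 0.01% Triton X-100; cpd preinc 15 min RT, rxn 90 min RT; stop/detect with 200 uM XO + 300 uM Fe(II) in 50 mM H2SO4, 30 min; A573/A405.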
# IMPase Li cell: IMPase inhibition in cells with lithium potentiation. CHO-M1 cells, IP1 TR-FRET (IP-One), carbachol + lithium. Potency, µM (doses to about 59.4 µM), for inactives: at the highest dose activity, negative = IMPase inhibition, usual class: inhibitors. actives 0.35% (n = 210,000);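 also: IP1 builds up when IMPase is blocked and the TR-FRET signal falls; potency is read from the fitted curve at half-maximal effect; plate controls were basal vehicle for no effect and high inhibitor control for full effect; nearly all actives have a fitted effect of over 50% in size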
#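 Readout is a homogeneous TR-FRET IP1 immunoassay (Ex 320, Em 665 and 620), where raised cytosolic IP1 lowers signal. Cells were CHO-M1 treated 30 min at 37C with test compounds plus a little lithium; AC50 values came from Hill-equation fitting.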
# HPGD inh: HPGD (human) dehydrogenase inhibition. P15428. purified HPGD, NADH fluorescence kinetic, PGE2 substrate. Potency, µM, for inactives: top-dose activity change, negative = inhibition, actives largely listed as inhibitors. actives 4.3% (n = 150,000); active = well fitted inhibition curve with a large enough effect, not every such curve was filed as active; inconclusive = small, poorly fitted or top-dose-only effect, or another doubt; inactive = no such curve, though single readings can be large or run the other way; also: potency is read from the fitted curve at half-maximal effect
# Target sequence (P15428 whole entry, looked up): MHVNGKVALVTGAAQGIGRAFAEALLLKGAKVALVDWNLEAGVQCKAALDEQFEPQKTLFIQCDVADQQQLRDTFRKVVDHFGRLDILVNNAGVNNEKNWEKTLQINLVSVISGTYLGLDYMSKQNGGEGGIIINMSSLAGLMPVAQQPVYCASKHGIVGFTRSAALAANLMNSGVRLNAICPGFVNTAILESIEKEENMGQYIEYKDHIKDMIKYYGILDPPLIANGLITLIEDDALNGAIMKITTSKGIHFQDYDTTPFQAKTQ
#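 20 nM HPGD preincubated 15 min at room temperature with compound in 50 mM Tris-HCl pH 8, 0.01% Tween 20. Started with 1 mM NAD+ and 30 uM prostaglandin E2; NADH fluorescence (360/450 nm) read 5 times over 30-s intervals, last minus first.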
# * hit, by the source's call; ? = inconclusive; · = no result shown; [ ] = dose if it differs, or a comment. Unless noted, calls follow the shape of the dose curve; as a rule, active = well fitted curve in the direction sought with a large enough effect; inconclusive = small, poorly fitted or top-dose-only effect, or another doubt; inactive = no such curve, though single readings can be large; an effect the other way counts as inactive or inconclusive. Unless noted, % is scaled to controls: 0 for no effect and ±100 for the full control effect.
SMILES,IMPase cell inh,PNC inhibitor,12-hLO inh,ALOX15B inhib,IMPase Li cell,HPGD inh
COC(=O)c1c(NC(=O)c2ccc(N(C)S(=O)(=O)c3ccc(C)cc3)cc2)sc2c1CCCC2,·,-28,-2%,·,-6%,?
COc1ccc(CC(=O)Nc2ccc(-c3noc(-c4ccccc4OC)n3)cc2)cc1,10,?,-1%,-7%,11µM*,-15%
O=C(COc1ccccc1Cl)NC(=S)Nc1ccc(CN2CCOCC2)cc1,·,18,2%,·,16%,25µM*
CCCCC(c1nnnn1CCOC)N1CCN(CC)CC1 (configuration not stated),-10,-100*,2%,·,14%,-8%
CCN(CC)c1ccc(NC(=O)c2ccc(=O)[nH]c2)cc1S(=O)(=O)Nc1ccccc1OC,·,·,·,·,14%,·
N#C/C(=C\c1ccc(-c2ccc(C(=O)O)cc2)o1)C(=O)NCC1CCCO1 (configuration not stated),·,-11,1%,·,11%,?
CCN(CC)S(=O)(=O)c1cc(NC(=O)CNc2c(C)n(C)n(-c3ccccc3)c2=O)ccc1C,·,·,·,·,3%,·
S=C(NCc1ccco1)Nc1cc(Cl)c(Cl)cc1Cl,-5,?,-13%,·,1%,3.2µM*
O=C(N/C(=C/c1ccco1)C(=O)N1CCCC1)c1cccs1,-7,-106*,-3%,·,10%[38.3 µM],-13%
COc1ccc(N2C(=O)CCC2=O)c(OC)c1,·,·,·,·,-8%,·
COC(=O)c1c(C)[nH]c(O)c1C=Nc1ccc(C(C)C)cc1,-5,47,-20%,-24%,7%[38.3 µM],25µM*
c1ccc(C(c2ccccc2)N2CC[C@@]3(CCCNC3)C2)cc1,·,·,4%,44%,26%,-10%
Cc1cc(-c2csc(N)n2)c(C)n1CCc1ccccc1,9,-108*,-19%,17%,36%[38.3 µM],-4%
C/C(=N/NC1=NCCN1)c1cn(C2=NCCN2)nc1C,·,·,6%[11.4 µM],11%[11.4 µM],-2%,-5%
Cc1cc(NS(=O)(=O)c2ccc(NC(=O)C(CC(C)C)N3C(=O)c4ccccc4C3=O)cc2)nc(C)n1 (configuration not stated),1,10,-7%,3%,-2%[38.3 µM],-5%
CCCCn1cnc2cc(NC(=O)c3cc(OC)c(OC)c(OC)c3)ccc21,3,·,·,·,·,·
CCC(=O)OCCNc1cc(SCCC(=O)OC)c2nonc2c1[N+](=O)[O-],5,25,-11%,·,4%,?
CN1CCN(NC(=O)c2ccc(Cl)s2)CC1,·,·,·,·,12%,·
CC(=O)Nc1ccc(N2CCN(C(C)=O)CC2)cc1,-4,26,-7%,-7%,5%[38.3 µM],-9%
COc1ccc(CCC(=O)Nc2cccc(Cl)c2)cc1,·,-83*,0%,·,-6%,-9%
O=C(CO/N=C/c1ccccc1OC(F)F)NC1CCCCC1,·,35,-1%,·,-4%,25µM*
N#Cc1cc(Oc2cccnc2)c(Oc2cccnc2)cc1C#N,?,-111*,7%,0%,28%[38.3 µM],-5%
O=c1c2nnn(-c3ccccc3)c2ncn1C/C=C/c1ccccc1,·,·,·,·,6%,·
CC(C)N1CC=C2C(C#N)=C(N)C(C#N)(C#N)C(c3ccccc3)C2C1 (configuration not stated),-1,-107*,-19%,16%,6%[38.3 µM],?
CCCSc1nnc(NC(=O)Nc2ccc(F)cc2)s1,15,-83*,-4%,-1%,27%[38.3 µM],0%
CCOC(=O)CC(=O)CSc1[nH]c(=O)cc(C)c1C#N,0,-9,-9%,5%,-9%[38.3 µM],14µM*
O=C(NCc1ccc2c(c1)OCO2)c1ccc2c(c1)OCCO2,-5,-15,-8%,11%,16%[38.3 µM],-14%
O=C(Nc1cccc(S(=O)(=O)Nc2ccccc2F)c1)c1ccc2ccccc2n1,·,·,·,·,16%,·
CCn1ncc(Br)c1C(=O)Nc1nccs1,-3[1.84 µM],?,3%,-3%[11.4 µM],13%[38.3 µM],25µM*

# Bioassay records: PubChem, National Center for Advancing Translational Sciences (NCATS)
